This is an account of results in PubChem BioAssay (Tox21).

Structures are written as SMILES. Records with an inconclusive call do not appear. A number with no mark means an inactive call. Active and inactive are the calls of the source. Calls come from the whole dose curve; as a rule, active = well fitted inhibition curve with a large enough effect in the repeat runs; inconclusive = weak or mixed curves; inactive = no such curve, though single readings can be large or run the other way.
% is set by controls: 0 for no effect and ±100 for the full control effect; potency is the fitted concentration of half-maximal effect.

The nature of the assay: qHTS assay to identify small molecule antagonists of the estrogen related receptor (ERR) signaling pathway from Tox21 library (AID 1224848). Note: nearly all actives have a fitted effect of over 50% in size. The following applies: ERR reporter cell line, luciferase antagonist mode, 18 h; series mostly up to 92.4 µM; activity, negative = inhibition: at the top concentration. The source says:
U.S. Tox21 Program National Center for Advancing Translational Sciences [NCATS] NIH Chemical Genomics Center [NCGC] U.S. Environmental Protection Agency [EPA] National Institutes of Environmental Health Sciences [NIEHS] National Toxicology Program [NTP] U.S. Food and Drug Administration [FDA] Tox21 Assay Overview: Estrogen related receptors (ERRs), the first orphan nuclear receptors discovered, play an important role in the control of cellular energy metabolism. ERRs are required for high-energy production in response to the environmental challenges. ERR-alpha was also identified as an adverse marker for breast cancer progression; ERR-alpha-positive tumors have a poor prognosis. To screen and to identify environmental compounds that perturb the ERR signaling pathways could provide valuable information for potential therapeutic or preventive measures in the treatment of metabolic disease. For identifying ERR antagonists, ERR cell line (provided by NTP) has been used to screen Tox21 10K library.
Tox21 Assay Protocol Summary: The ERR cells were dispensed at 2,000 cells/5 ul/well in 1536-well white plates using a Multidrop dispenser. After the assay plates were incubated at a 37 C/5% CO2 incubator for 6 hours, 23 nL of compounds dissolved in DMSO, positive and negative controls or DMSO only was transferred to the assay plate by a pin tool. The plates were incubated at 37 C for 18 hours. 4 ul/well of One-Glo reagent was added into the assay plates using a Flying Reagent Dispenser. After 30-minute incubation at room temperature, the luminescence intensity in the plates was measured using a ViewLux plate reader.
(Quantitative high-throughput screening tests each substance at several concentrations.)
On to `CCCCCCOC(=O)NC(=N)c1ccc(NCc2nc3cc(C(=O)N(CCC(=O)OCC)c4ccccn4)ccc3n2C)cc1`, for which the Potency is 13.3 µM (active).

On to `CN1Cc2cc(C(=O)N3CCC(C4CCNCC4)CC3)ccc2NC(CC(=O)O)C1=O` (stereo not given), for which the “activity, negative = inhibition” value was 2.63% [at 42.5 µM].

For `CCCCOC(=O)CCCCCCCC(=O)OCCCC`, the “activity, negative = inhibition” value is 7.02%.

Turning to `CCn1cc(C(=O)O)c(=O)c2cnc(N3CCNCC3)nc21`, the “activity, negative = inhibition” value was 3.98% [at 42.5 µM].

Take `O=C1CCCCCCCCCCCC(=O)OCCO1`: the “activity, negative = inhibition” value was 3.67%.

Regarding `CC(C)C[C@H]1C(=O)N2CCC[C@H]2[C@]2(O)O[C@](NC(=O)[C@@H]3C=C4c5cccc6[nH]c(Br)c(c56)C[C@H]4N(C)C3)(C(C)C)C(=O)N12`, the Potency was 14.6 µM (active).

With `COc1cc(Cl)ccc1Oc1ccc(Cl)cc1Cl`, the “activity, negative = inhibition” value was 24.6%.

Turning to `CC(C)(O)c1ccc(CNC(=O)c2cccnc2Oc2ccc(F)cc2)cc1`, the Potency was 30.6 µM (active).

As for `Nc1cc(C(=O)O)c(O)c(S(=O)(=O)O)c1`, the “activity, negative = inhibition” value was 10.8%.

`CCCCCCc1ccc(-c2ccc(C#N)cc2)cc1`: the “activity, negative = inhibition” value was 2.43%.

As for `CCCCC(CC)CN1C(=O)C2C3C=CC(C3)C2C1=O` (stereo not given), the Potency was 54.5 µM (active).

In the case of `CO[C@@H]1[C@H](OC(=O)/C=C/C=C/C=C/C=C/C(=O)O)CC[C@]2(CO2)[C@H]1[C@@]1(C)O[C@@H]1CC=C(C)C`, the “activity, negative = inhibition” value is -27.2%.

With `CN1CCC(N(Cc2cccs2)c2ccccc2)CC1`, the “activity, negative = inhibition” value was 0.641% [at 42.5 µM].

For the molecule `Cc1cccc(C)c1OCC(=O)N[C@@H](Cc1ccccc1)[C@@H](O)C[C@H](Cc1ccccc1)NC(=O)[C@H](C(C)C)N1CCCNC1=O`, the Potency is 23.7 µM (active).

Regarding `O=S(=O)(Oc1ccc(Cl)cc1)c1ccccc1`, the “activity, negative = inhibition” value was -23.9%.

`CN(C)c1ccc(C(c2ccccc2)c2ccc(N(C)C)cc2)cc1`: the Potency is 34.4 µM (active).

For the molecule `C#Cc1cccc(Nc2ncnc3cc(OCCOC)c(OCCOC)cc23)c1`, the Potency is 6.68 µM (active).

For the molecule `CC(COCCO)OCCO` (stereo not given), the “activity, negative = inhibition” value is -2.83%.

`Cc1ncc(CO)c(C=O)c1O`: the “activity, negative = inhibition” value was 4.31% [at 42.5 µM].

`O=C1[C@H]2CCCC[C@H]2C(=O)N1CCCCN1CCN(c2nsc3ccccc23)CC1`: the Potency was 26.6 µM (active).

With `O=C(OCCCCCCOC(=O)c1ccccc1)c1ccccc1`, the “activity, negative = inhibition” value was 2.08%.

Turning to `Brc1c2ccccc2c(Br)c2ccccc12`, the activity, negative = inhibition is 4.96% [at 8.39 µM].

With `CCCCCCCC/C=C\CCCCCCCC(=O)OCC`, the “activity, negative = inhibition” value is -17.8%.

Regarding `CN1CCC(=C2c3ccccc3Sc3ccccc32)CC1`, the “activity, negative = inhibition” value is 3.2% [at 42.5 µM].

On to `CCc1cc(C2=C(C(=O)O)N(c3ccccc3C(F)(F)F)S(=O)(=O)c3ccccc32)cc2c1OCO2`, for which the Potency was 24.1 µM (active).

In the case of `CC(=O)[O][Al][O]C(C)=O`, the “activity, negative = inhibition” value is 0.8%.

On to `CCN(CC)CCNc1ccc(CNC=O)c2sc3ccc(OC)cc3c(=O)c12`, for which the Potency was 2.73 µM (active).

Consider `CCOC(=O)C(O)c1ccccc1` (stereo not given), for which the “activity, negative = inhibition” value is 6.38% [at 42.5 µM].

Take `O=C(c1ccc(F)cc1)C1CCN(CCn2c(=S)[nH]c3ccccc3c2=O)CC1`: the Potency is 26.6 µM (active).

Turning to `OC[C@H]1O[C@@H](OCCc2ccc(O)cc2)[C@H](O)[C@@H](O)[C@@H]1O`, the “activity, negative = inhibition” value is 20.4% [at 42.5 µM].

For the molecule `C=CC(=O)OCCOc1ccccc1`, the “activity, negative = inhibition” value was 74.4%.

As for `Nc1ccc(N)c2c1C(=O)c1ccccc1C2=O`, the Potency is 43.3 µM (active).

With `C=C(C)C(=O)OCC`, the “activity, negative = inhibition” value is 3.34%.

As for `NS(=O)(=O)c1ccc(N2CCCCS2(=O)=O)cc1`, the “activity, negative = inhibition” value was 7.97% [at 42.5 µM].

As to `OCc1cc(C(O)CNCCCCCCOCCCCc2ccccc2)ccc1O` (stereo not given), the Potency is 21.1 µM (active).

On to `CC(CSC(=O)c1ccccc1)C(=O)N1C[C@@H](Sc2ccccc2)C[C@H]1C(=O)O` (stereo not given in full), for which the activity, negative = inhibition was -0.558% [at 19 µM].

`O=S(c1cc(Cl)cc(Cl)c1O)c1cc(Cl)cc(Cl)c1O`: the “activity, negative = inhibition” value was -9.42% [at 42.5 µM].

`C1CCCNCCC1`: the “activity, negative = inhibition” value is -4.38%.

With `CCCCC/C=C\C/C=C\CCCCCCCC(=O)NC(C)c1ccccc1` (stereo not given), the Potency was 18.8 µM (active).

As for `CCC(C)(C)CC`, the “activity, negative = inhibition” value is -13.6%.
